The molecules below were run against Solute carrier family 2, facilitated glucose transporter member 1 (Homo sapiens) (UniProt P11166) (assay: ST_JUDE_LEISH: Cytotoxicity at 2uM final concentration against transgenic Leishmania Mexicana promastigotes LmGLUT1 that are glucose transport deficient and complemented with the human glucose transporter GLUT1. Activity is measured by DNA content using SYBR green in vitro).
Assay type: functional

Sequence of Solute carrier family 2, facilitated glucose transporter member 1 (Homo sapiens) (P11166 whole entry): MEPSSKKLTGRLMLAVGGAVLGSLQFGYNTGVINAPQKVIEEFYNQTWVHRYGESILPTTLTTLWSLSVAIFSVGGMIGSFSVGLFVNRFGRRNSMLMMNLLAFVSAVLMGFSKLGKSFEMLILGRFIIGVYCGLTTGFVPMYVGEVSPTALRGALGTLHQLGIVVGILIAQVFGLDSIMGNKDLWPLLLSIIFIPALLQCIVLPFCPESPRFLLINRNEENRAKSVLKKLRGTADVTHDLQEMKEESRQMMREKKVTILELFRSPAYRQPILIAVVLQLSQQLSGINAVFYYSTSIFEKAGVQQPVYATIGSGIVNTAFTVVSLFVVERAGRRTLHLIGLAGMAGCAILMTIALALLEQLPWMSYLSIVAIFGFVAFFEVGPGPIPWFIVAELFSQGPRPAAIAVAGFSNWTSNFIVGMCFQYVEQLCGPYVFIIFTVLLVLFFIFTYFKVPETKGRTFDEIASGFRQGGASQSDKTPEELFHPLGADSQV

Question: COc1cc2nc(N3CCC(CNC(=O)c4ccc(-c5ccc(C(=O)N(C)C)cc5O)cc4)CC3)nc(N)c2cc1OC was tested. Which inhibition did it give?
Answer: The inhibition was 0.58%.

Question: O=C(Nc1ccc2ccccc2c1)N1CCC(NCc2cccc([N+](=O)[O-])c2)CC1 was tested. Which inhibition did it give?
Answer: Its inhibition is 2.09%.

Question: How did the inhibition turn out when CC(C)CCn1c(Sc2ccc(C#N)c([N+](=O)[O-])c2)nnc1-c1ccc(Cl)cc1 was run?
Answer: Its inhibition is 10.1%.

Question: C[C@@H](C(=O)N1CCOCC1)N1CC[C@H](NS(=O)(=O)c2ccc3ccnc(N)c3c2)C1=O was tested. Which inhibition did it give?
Answer: Its inhibition is -1.02%.

Question: With CN1CCc2cc(I)c(O)cc2C1Cc1ccccc1Cl (stereo not given) as the molecule, how does the inhibition read?
Answer: Its inhibition is 1.98%.

Question: Which inhibition does the source give for COc1cc2c(cc1OCCN1CCC(N3CCCCC3)CC1)N(C(=O)/C=C/c1ccccc1Cl)CC2 here?
Answer: Its inhibition is 0.24%.

Question: With CCNC(=O)Nc1ccc(N(C)c2ccnc(Nc3ccc(CS(C)(=O)=O)cc3)n2)cc1 as the molecule, how does the inhibition read?
Answer: The inhibition was 13.5%.

Question: CC1(C)CCNc2cc(NC(=O)c3ccc(-c4ncccc4C(F)(F)F)cc3)ccc21 was tested. Which inhibition did it give?
Answer: Its inhibition is 2.63%.

Question: Which inhibition does the source give for COc1ccc(-c2cccc(NC(=O)c3cccc(Cl)c3)c2)cc1CN1CCNCC1 here?
Answer: The inhibition was 2.8%.

Question: With CCCCCCN1CCN(Cc2cccc(NC(=O)c3cc4ccccc4o3)c2)CC1 as the molecule, how does the inhibition read?
Answer: Its inhibition is 1.59%.

Question: For O=C(Cc1ccc(NC(=O)c2ccc(O)c(-c3ccc(Cl)c(Cl)c3)c2)cc1)NCCN1CCOCC1, which inhibition is on record?
Answer: The inhibition was -2.69%.

Question: How did the inhibition turn out when O=S(=O)(Nc1cc2c(cc1O)CCN(C1CCC1)CC2)c1ccc(Oc2ccc(F)cc2)cc1 was run?
Answer: The inhibition was 2.05%.

Question: For CC1(C)NC(N)=NC(=N)N1OCOc1ccc(Cl)cc1, which inhibition is on record?
Answer: The inhibition was 3.62%.

Question: COc1cc(-c2ccc3c(-c4ccc(C(=O)N5CCN(C)CC5)cc4)n[nH]c3n2)cc(OC)c1OC was tested. Which inhibition did it give?
Answer: Its inhibition is 0.99%.

Question: COc1ccc2ncc(F)c([C@H](O)CN3CCC(NCc4ccc5c(c4)NC(=O)CS5)CC3)c2c1 was tested. Which inhibition did it give?
Answer: Its inhibition is -1.54%.

Question: For CC(C)CCN1CCCN(Cc2cccc(NC(=O)c3ccc(-c4ccccc4)cc3)c2)CC1, which inhibition is on record?
Answer: The inhibition was 2.17%.

Question: For CN1CCN(CCCN(Cc2ccc(-c3cccc(CNCc4ccc5c(c4)OCO5)c3)cc2)C(=O)NCCc2ccccc2)CC1, which inhibition is on record?
Answer: Its inhibition is 5.4%.

Question: How did the inhibition turn out when CCn1c(Sc2ccc([N+](=O)[O-])c(C#N)c2)nnc1-c1cccc(Cl)c1 was run?
Answer: The inhibition was 1.53%.

Question: Which inhibition does the source give for Cc1ccc(-c2cncc(-c3cc(NC4CCN(Cc5ccccc5)CC4)nc(-c4ccccc4)n3)c2)cc1 here?
Answer: Its inhibition is 2.11%.

Question: With Cc1cccc2nc(-c3cccc(-c4ccc(NC(=O)Cc5ccon5)cc4)c3)[nH]c12 as the molecule, how does the inhibition read?
Answer: The inhibition was 14.2%.

Question: CC(Cc1ccc(C(=O)N2CCN(C(=O)c3ccc(CC(C)NCCc4cccc(Cl)c4)cc3)CC2)cc1)NCCc1cccc(Cl)c1 (stereo not given) was tested. Which inhibition did it give?
Answer: Its inhibition is 6.51%.

Question: For CN(C)CCCN1CCN(C(=O)c2cc3cc(-c4ccccc4)ccc3n2S(=O)(=O)c2ccccc2)CC1, which inhibition is on record?
Answer: The inhibition was 60.9%.

Question: For C=Cc1cc(NC(=O)N2CCc3cc(OC)c(C(F)(F)F)cc32)cc(-c2cccnc2)c1, which inhibition is on record?
Answer: The inhibition was 4.52%.

Question: With O=C(C=Cc1ccc(Cl)c(Cl)c1)NCCCCCN1CCC(CCNC(=O)C(c2ccccc2)c2ccccc2)CC1 as the molecule, how does the inhibition read?
Answer: The inhibition was 3.47%.

Question: How did the inhibition turn out when Cc1cc(N[C@@H](Cc2ccccc2)C(=O)NCCc2ccccc2)nc(NCCOc2ccccc2)n1 was run?
Answer: Its inhibition is 5.12%.

Question: With COc1ccc(Nc2nccc(N3CCC(NC(=O)Nc4cccc(OC)c4)C3)n2)cc1 (stereo not given) as the molecule, how does the inhibition read?
Answer: The inhibition was 0.29%.

Question: How did the inhibition turn out when CC(C)(C)c1ccc(CN2CCC(NC(=O)c3ccc(-c4ccccc4F)s3)CC2)cc1 was run?
Answer: The inhibition was 0.69%.

Question: Clc1ccc(-c2cnc3ccc(NCCc4cccnc4)nn23)cc1 was tested. Which inhibition did it give?
Answer: The inhibition was 1.24%.

Question: With CN1CCC(C(=O)N(Cc2ccc(-c3ccc(CNCCc4ccccc4)cn3)cc2)Cc2cccc(F)c2)CC1 as the molecule, how does the inhibition read?
Answer: Its inhibition is 3.52%.

Question: Which inhibition does the source give for COc1ccc(NC(=O)[C@H](CC(C)C)Nc2cc(C)nc(Nc3ccccc3)n2)cc1 here?
Answer: The inhibition was 19.2%.

Question: With c1ccc(CN2CCC(NCc3ccccc3-c3cccc(CNC4CCCC4)c3)CC2)cc1 as the molecule, how does the inhibition read?
Answer: The inhibition was 6.21%.

Question: With CC(Cc1ccc(COc2ccc(CC(CO)NCCc3cccc(Cl)c3)cc2)cc1)NCCc1cccc(Cl)c1 (stereo not given) as the molecule, how does the inhibition read?
Answer: Its inhibition is 51.7%.

Question: With COc1cc(CNCCCNc2nc(=O)c3sccc3[nH]2)c2[nH]cc(Cl)c2c1 as the molecule, how does the inhibition read?
Answer: Its inhibition is 92.7%.

Question: How did the inhibition turn out when COCCCNc1nc2cc(OC)c(OC)cc2c2nc(-c3ccccc3)nn12 was run?
Answer: The inhibition was 2.53%.

Question: Which inhibition does the source give for COc1cc(-n2cnc3cc(-c4ccc([N+](=O)[O-])cc4)sc3c2=O)ccc1OCCN1CCCC1 here?
Answer: The inhibition was 19.5%.

Question: For CCCCCC(C)C(C)c1cc(O)c2c(c1)OC(C)(C)CC2(O)c1ccccn1 (stereo not given), which inhibition is on record?
Answer: Its inhibition is 1.35%.

Question: N#Cc1c(N)nc(SCC(=O)Nc2cc(C(F)(F)F)ccc2Cl)c(C#N)c1-c1cccs1 was tested. Which inhibition did it give?
Answer: Its inhibition is 1.06%.

Question: Which inhibition does the source give for COc1ccc2nc(C)cc(N/N=C/c3ccccc3[N+](=O)[O-])c2c1 here?
Answer: Its inhibition is 2.3%.

Question: How did the inhibition turn out when COc1ccc2[nH]ccc(=NN=Cc3ccc(Cl)cc3)c2c1 was run?
Answer: Its inhibition is 1.86%.

Question: With CC(=O)Nc1ncc(C(=O)Nc2ccc(-c3cccc(-c4nc5cc(C(F)(F)F)ccc5[nH]4)c3)cc2)s1 as the molecule, how does the inhibition read?
Answer: The inhibition was -2.18%.
